PubChem BioAssay AID1508600 (Functional Genomics Laboratory (NCATS/FGL), 2020)
In all, about 53,000 sequences went through this assay and about 3,700 (7%) were called active. The sample as a whole holds a higher share of actives than the screen did. A number with no mark means an inactive call.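 Rule for the calls: active = gene knockdowns whose robust z-score for IL-1 alpha signal is at least 2 or at most -2, so actives lie on both sides; inactive = the rest.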

Assay: Components of the Cytosolic LPS Sensing Pathway: Gene Identification via Genome-wide siRNA Screen;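 note: robust z of the log signal after scaling to non-targeting control siRNA wells of the plate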
Conditions: RAW264.7 macrophages, IL-1a HTRF, actives lie on both sides, screened at 100 nM (by protocol), cells primed 5 h with Pam3CSK4 first
Procedure, shortened: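 Using IL-1a HTRF as read-out, the screen measured release from RAW264.7 cells after 48h siRNA knockdown (100 nM), 5 h Pam3CSK4 priming and 24 h cytosolic LipidA. Values were expressed relative to negative-control wells as robust z-scores.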
Sequence GCCCAUCACAAAUAAACAATT against B230340J04Rik has a z-score of -1.17.
With GGGCUUGUUUGACUUUCAUTT against Btd the z-score was 0.175.
CGGCAGUCGUGAGACAUAUTT against Camk1d gave a z-score of -1.01.
With GGACAUUUUAGUUGUCUUGTT against Slc38a4 the z-score was -0.607.
Sequence CCAUGUCAGUUACAAUGCGTT against Gja6 has a z-score of 1.54.
GGUGGAGUUAGAAAACUACTT against BC048679 gave a z-score of -0.341.
For GGACUUGGAAGUAAUUUUCTT against C230071H18Rik, the z-score was 2.06 (active).
With GGCUUUGCUACUUGGGAUATT against Wdr86 the z-score was 3.16 (active).
GCUUCCAGUCAGUGGUUACTT against Rara gave a z-score of 1.07.
In the case of GCAAGUGCGACUGUAUCUGTT against Gdpd2, the z-score is reported as -2.2 (active).
In the case of GGCAGGUUUGGUAACCAGATT against Fut1, the z-score is reported as 0.559.
With GGUUGAUGAGUUUAGGUUUTT against Cpsf2 the z-score was 0.264.
GCAUCAAAAUCGGUUUCUGTT against Lkaaear1 showed a z-score of 0.759.
Work on CCCAGACGAGAACUGUAUCTT against Sqor yielded a z-score of -0.0381.
For GGGCAUUUGGCCUUUCUCATT against Cpsf4, the z-score was -0.905.
For GGCUAUACCUUGGUAGAUATT against Parvg, the z-score was -1.19.
Sequence GAUGGAGAAACUGAAGAAGTT against Olfml2a has a z-score of -0.117.
Sequence GGAGGAAGCUCAUCUAUGATT against Rpl7 has a z-score of 0.964.
In the case of GGGAUGAGUACAAGAAAAATT against Nsun3, the z-score is reported as -0.927.
With GGAAGUGGCUUUUUAUCAGTT against Arhgap6 the z-score was 2.05 (active).
For GGCUUUUAAGUUCUUCCAGTT against Ptbp3, the z-score was 2.44 (active).
For GCAGGACAAGGACAACACUTT against Dyrk2, the z-score was -2.1 (active).
GUUCUGAAAAUAGAAUAAUTT against Vmn1r16 gave a z-score of 0.237.
GCAUUCAUCAAAUUUACAGTT against Prrg4 gave a z-score of -0.67.
With GCGAGUUGUUUCCAUAGUUTT against Gpr22 the z-score was -0.388.
Work on GGUAUUUUUGCAUUUGUCCTT against Pip4p2 yielded a z-score of 1.32.
For GGAAUGCAGCCAUCCUAUCTT against Mia, the z-score was 0.0985.
GCCUAAUCAUUCCCAGCAUTT against Oog2 gave a z-score of 0.211.
For GAAGACCAAGCUUUGUACUTT against Olfr339, the z-score was 2.28 (active).
GGACCAUGAGAAAUUUAAUTT against Nr2f1 gave a z-score of 1.41.
With CCAUCAUUGCUCGUAUUGGTT against Olfr656 the z-score was -2.9 (active).
With “GGGACUGCAUACUUAAGUUTT against Amacr” the z-score was 1.31.
Sequence GGACAGUUCAGAACAAAUUTT against Ccbe1 has a z-score of -0.168.
Sequence GCAACUUAAAGGCAUCUCCTT against Sntn has a z-score of 1.53.
With GCCAUCUACUUUGUUAUAGTT against Kcnk4 the z-score was 0.725.
GCCAAGCUUGUCCAUUGAUTT against Akap9 showed a z-score of -0.443.
Sequence GGCAUUUUUCGGAUUGACATT against Mmp27 has a z-score of -0.807.
Work on GGCAAUGUGCCCAAUAUCATT against Rfc2 yielded a z-score of -1.61.
In the case of CCACGAUAGCACCUAUUUUTT against Gucy2c, the z-score is reported as -0.405.
CGGUAAACAUCAGUAAUGATT against Drd5 gave a z-score of 0.0608.
GGGCUACUACAAUGAGUACTT against Phospho1 gave a z-score of 0.412.
GGAAAUGAUCUCUUUUGGATT against Bbs2 gave a z-score of -0.734.
For GGCUGUAUCCUGACAGCAATT against Olfr231, the z-score was 0.213.
GGAAUCCUUUUCUUUCUAATT against Slc13a1 gave a z-score of 0.0492.
Sequence GCCAUUCUAACUCUGCCUCTT against Olfr639 has a z-score of 0.232.
Work on CCUGCCUAGAUGUUUCAGCTT against Ifna13 yielded a z-score of -0.196.
For GCACCAGUCGAAUCCUCAATT against Gpr137, the z-score was -1.46.
Work on CCCUACUAUUGACGAAAACTT against Hpn yielded a z-score of 1.66.
Sequence GGAGAAUGACUACUAUACUTT against Stt3a has a z-score of -0.127.
Work on CCAUGAAUAGCAUCUUUGCTT against Adamtsl2 yielded a z-score of -0.25.
With GGUUGAAGCAGAAGAUAAUTT against Asnsd1 the z-score was -2.2 (active).
With GGUCUUUGCUACCAACCUGTT against Fignl1 the z-score was -2.15 (active).
For ACUCCUAUGAGCUAGCUGUTT against Krt42, the z-score was 0.919.
Work on CCCGGAGUGGUCAGAAGUATT against Mapkapk2 yielded a z-score of -0.376.
Sequence GCCACGAAAAGAAGAGAAUTT against Vpreb2 has a z-score of 1.08.
Work on CCUCUCAACCACUGACUGATT against Gpatch4 yielded a z-score of 0.836.
Sequence CCAGAGUUCUGGGAUUCCATT against Cyp2c66 has a z-score of -0.948.
In the case of GACUCUUGUCCCAAGUGUUTT against Bloc1s4, the z-score is reported as 0.144.
GGAGCUUCUCAUGACCUUUTT against Mettl21e showed a z-score of 0.307.
With GGCGGACUUGGAUUACAGCTT against Rassf10 the z-score was 2.21 (active).
With GGAAAUCUACAUCAUGGCUTT against Ift140 the z-score was -2 (active).
With GGCUUGUUUUGCCCAGAUGTT against Olfr398 the z-score was -2.94 (active).
In the case of GGUGGUUUGUGAUGAAAAUTT against Pabpc1, the z-score is reported as 2.11 (active).
CGAUUUCAUCGAACACUUCTT against Ccnd1 showed a z-score of 1.37.
Sequence GUUGAACAAUCUUGUCCUGTT against Rps25 has a z-score of 0.518.
GGAGUUACGGGAUUCCGUUTT against Kras showed a z-score of 1.7.
With “GGAAGCCACCUUAACAUUATT against Osgin1” the z-score was -0.814.
With GGCGAAGGUGUAGAAUCUCTT against Samd12 the z-score was 2.48 (active).
GCAACAGGUUAGAAUAGACTT against Scd3 gave a z-score of -1.36.
GCUUAUGAUUCCAAGGCAGTT against Serpina6 gave a z-score of 0.9.
For GCCCUAAAUCCUUUUAUUATT against Trpc7, the z-score was 2.78 (active).
GGAACAUAUACUGGACAGATT against Zfp825 gave a z-score of 0.436.
Sequence GGAUCAAAUUCUACCUUAGTT against Tbc1d5 has a z-score of -0.595.
With GGAUAUUCUUCUUAAGCAGTT against Agbl5 the z-score was -0.168.
Work on GCCAUCAAUGAUGUGCUCUTT against Zswim5 yielded a z-score of -0.186.
For GGAUACCAUCCUAGGCCUGTT against Ephx3, the z-score was -0.603.
GGAGAGGAGACACAUCAGUTT against Gnpat showed a z-score of -0.067.
In the case of GGGAGAUGUAUGCUUGCUCTT against Evi2a, the z-score is reported as 0.934.
For CCACAGUCUAUUCAAACUUTT against Ncapd3, the z-score was -1.12.
For GGAAGUCACCAUCAACCAGTT against Krt4, the z-score was 0.168.
CCACACUUUUCAGUAUAAUTT against Lin54 gave a z-score of 0.897.
GGGUUGAUAGAAGUUUUUATT against Cpeb1 showed a z-score of 0.612.
With GCACCUUGUCAACCAUUACTT against Kctd7 the z-score was 0.842.
In the case of GGCUCUCAAUGAUCAUCAUTT against Aldob, the z-score is reported as -0.423.
In the case of GGUUGCUCAGAUUCAGAAUTT against Isy1, the z-score is reported as -1.53.
With CCUGAUCCCAUGUAAAACATT against Sspn the z-score was -0.35.
In the case of CCUCGAUUAUAGCAAUACUTT against Slc16a14, the z-score is reported as 1.36.
With GGUGCAGGACCAUUUCCAUTT against Slc10a6 the z-score was 3.25 (active).
Work on GAAAUGUCCAUCCAAAAGCTT against Sprr2k yielded a z-score of 0.602.
Work on GGAUUAGGAAUCACAGUAGTT against Fam78a yielded a z-score of 0.675.
For CCUUAUAGUCCAGUAUUUUTT against Slf2, the z-score was 2.71 (active).
GGCCAAAAAGGAGGCACCATT against Rps15 showed a z-score of 0.662.
GCAUUUUAAUGCGCCAGUUTT against Atp2c1 showed a z-score of -0.164.
Sequence GGGAGCUUUGGAAAUUUUATT against Zbtb3 has a z-score of 0.451.
In the case of CCUCUCCUGCUCUGACAUATT against Olfr933, the z-score is reported as 0.541.
For GGAAGAGGUCUUUAAUACATT against Kif4, the z-score was 2.86 (active).
In the case of GGUGUUUGGCGAUAAUAAGTT against Zdhhc15, the z-score is reported as -0.237.
Work on GGAAAGAAUAGCAGCGUGGTT against Echs1 yielded a z-score of 1.14.
With GCGAGACAAUUGUUAUUGATT against Zmym2 the z-score was -1.05.
Sequence GGCCAUGGAAGCUGUUGCUTT against Pgam2 has a z-score of -0.264.
For GGACAGAUGAUGAAGUUGUTT against Hsp90b1, the z-score was -2.24 (active).
GGUUCAGUCAAGAAUUGCUTT against Clec4e gave a z-score of 1.68.
GCUGUCGAUAGAAAAAAUCTT against Scml2 showed a z-score of 0.566.
For GGGCAAUUUGUUCGACCCATT against Abca2, the z-score was -0.14.
GGGCCUGGAAAACAUUGACTT against Ndufa1 showed a z-score of -0.316.
For CCCAGUGUCAUUCAGUAUUTT against Phactr3, the z-score was 2.13 (active).
For CCUUCAACACCAGUUUGGGTT against Olfr1393, the z-score was 0.45.
